Where “and” joins values, the source holds several entries; their conditions need not be identical. Equal entries are not always repeated. Hit rate of the full screen: of about 5,500 compounds, about 2,000 (36%) were called active. Inconclusive results (about 18%) are left out. No stated cut-off is given here; in the data, active means normalized growth mostly below about 0.91 (no sharp cut-off); inconclusive means no clear call, values can overlap the other calls; inactive means mostly above about 0.92. The list shows a part of the results.
Experiment: chemical genetic growth profiling, strain panel (AID 1159580);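 further: tested at 20 µM; growth read once vehicle control cultures reached saturation at 30 °C; 1 = growth at the plate median or of vehicle wells; lower values mean less growth of the strain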
Conditions: S. cerevisiae deletion strains, growth OD

Measured: normalized growth

O=C(/C=C/c1ccc(O)c(O)c1)O[C@@H]1C[C@](O)(C(=O)O)C[C@@H](O)[C@H]1O
inactive: locus YAL021C, strain ccr4, hits give low values 1.05 | locus YAL026C, strain drs2, hits give low values 0.979 | locus YAL030W, strain snc1, hits give low values 0.983 | locus YBL061C, strain skt5, hits give low values 0.992 | locus YBR009C, strain hhf1, hits give low values 0.994 | locus YBR021W, strain FUR4, hits give low values 0.992 | locus YBR023C, strain chs3, hits give low values 1.03 | locus YBR171W, strain sec66, hits give low values 0.95 | locus YBR229C, strain ROT2, hits give low values 0.997 | locus YBR231C, strain swc5, hits give low values 0.956 | locus YBR279W, strain paf1, hits give low values 0.988 | locus YCL011C, strain gbp2, hits give low values 0.985 | locus YCL016C, strain dcc1, hits give low values 1.02 | locus YCL029C, strain bik1, hits give low values 1.02 | locus YCL061C, strain MRC1, hits give low values 1 | locus YCL069W, strain vba3, hits give low values 0.964 | locus YCR088W, strain abp1, hits give low values 0.968 | locus YDL005C, strain med2, hits give low values 0.966 | locus YDL035C, strain GPR1, hits give low values 0.984 | locus YDL040C, strain nat1, hits give low values 0.98 | locus YDL074C, strain BRE1, hits give low values 1.04 | locus YDL101C, strain DUN1, hits give low values 1.02 | locus YDL185W, strain tfp1, hits give low values 1.01 | locus YDL192W, strain arf1, hits give low values 1 | locus YDR001C, strain nth1, hits give low values 0.98 | locus YDR069C, strain doa4, hits give low values 0.97 | locus YDR101C, strain arx1, hits give low values 1.02 | locus YDR137W, strain rgp1, hits give low values 0.98 | locus YDR150W, strain NUM1, hits give low values 1.01 | locus YDR159W, strain sac3, hits give low values 0.915 | locus YDR162C, strain NBP2, hits give low values 1.01 | locus YDR195W, strain ref2 0.942 | locus YDR297W, strain sur2, hits give low values 0.99 | locus YDR318W, strain mcm21, hits give low values 1.01 | locus YDR334W, strain swr1, hits give low values 0.974 | locus YDR335W, strain msn5, hits give low values 0.973 | locus YDR388W, hits give low values 1.01 | locus YDR392W, strain spt3, hits give low values 0.997 | locus YDR502C, strain sam2, hits give low values 1.02 | locus YEL003W, strain gim4, hits give low values 0.976 | locus YEL037C, strain rad23, hits give low values 0.973 | locus YEL061C, strain CIN8 (second series), hits give low values 0.965 | locus YEL061C, strain CIN8, hits give low values 1.01 | locus YER015W, strain faa2, hits give low values 0.988 | locus YER016W, strain bim1, hits give low values 0.968 | locus YER110C, hits give low values 1.02 | locus YER111C, strain swi4, hits give low values 0.976 | locus YER155C, strain BEM2 (second series), hits give low values 0.993 | locus YER155C, strain BEM2, hits give low values 1.01 | locus YER167W, strain BCK2, hits give low values 1.01 | locus YFR010W, strain ubp6, hits give low values 0.972 | locus YGL078C, strain dbp3, hits give low values 1.01 | locus YGL086W, strain mad1, hits give low values 1.02 | locus YGL167C, strain pmr1, hits give low values 0.971 | locus YGL173C, strain kem1, hits give low values 0.959 | locus YGL227W, strain vid30, hits give low values 0.975 | locus YGL240W, strain doc1, hits give low values 0.962 | locus YGL248W, strain PDE1, hits give low values 1.01 | locus YGL253W, strain hxk2, hits give low values 0.949 | locus YGR078C, strain PAC10, hits give low values 1.03 | locus YGR135W, strain pre9, hits give low values 0.997 | locus YGR252W, strain gcn5, hits give low values 0.97 | locus YHR013C, strain ard1, hits give low values 0.997 | locus YHR027C, strain rpn1, hits give low values 0.985 | locus YHR030C, strain SLT2, hits give low values 1.01 | locus YHR079C, strain IRE1 (second series), hits give low values 1.01 | locus YHR079C, strain IRE1, hits give low values 1 | locus YHR094C, strain hxt1, hits give low values 1.02 | locus YHR129C, strain ARP1, hits give low values 1 | locus YHR142W, strain chs7, hits give low values 0.975 | locus YHR200W, strain rpn10, hits give low values 1.02 | locus YIL066C, strain RNR3, hits give low values 0.981 | locus YIL073C, strain SPO22, hits give low values 1.02 | locus YIL125W, strain kgd1, hits give low values 1.02 | locus YIR030C, strain dcg1, hits give low values 1.01 | locus YJL092W, strain hpr5, hits give low values 0.969 | locus YJL095W, strain BCK1 (second series), hits give low values 0.953 | locus YJL095W, strain BCK1, hits give low values 1.04 and 1.02 | locus YJL115W, strain asf1, hits give low values 0.992 | locus YJL129C, strain trk1, hits give low values 0.966 | locus YJL134W, strain LCB3, hits give low values 1.01 | locus YJL154C, strain vps35, hits give low values 0.976 | locus YJL164C, strain tpk1, hits give low values 1.01 | locus YJL166W, strain qcr8, hits give low values 0.974 | locus YJL168C, strain set2, hits give low values 1 | locus YJL187C, strain SWE1 (second series), hits give low values 1.03 | locus YJR043C, strain POL32, hits give low values 1.01 | locus YJR066W, strain TOR1, hits give low values 0.947 | locus YJR075W, strain HOC1, hits give low values 1.04

Source: PubChem BioAssay AID1159580 (chemical genetic matrix, 2015)
